Laboratory results from PubChem BioAssay AID2125 (NMMLSC, 2009).
Values without a mark were called inactive.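 The calls were made as follows: active = combined score above 50, rising as EC50 falls below 10 µM and growth at top dose drops; inactive = the rest.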 Peptide text beside a SMILES is read from it. * marks the point of attachment. Cbz = O=C(OCc1ccccc1)*

System: YE3961
Test: yeast strain panel proliferation effects – secondary panel, OD600, 26S proteasome disassembly project, profiling panel (AID 2125)
Conditions: S. cerevisiae strain panel, growth OD600, 6-8 h, at 100 µM, hits give low values

With `CC(C)C[C@@H](C=O)NC(=O)[C@H](CC(C)C)NC(=O)[C@H](CC(C)C)NC(=O)OCc1ccccc1` (Cbz-Leu-Leu-Leu-aldehyde) the percent response (growth) was 59%.

Compound `CC(=O)N1C(=O)C(=C2C=C(C)OC(C)=C2)c2ccccc21` has a percent response (growth) of 78.5%.
